Reference: PubChem BioAssay (NCATS)
Where “and” joins values, the source holds several entries; their conditions need not be identical. Identical values can stand only once. Inconclusive results are not listed. Where a call stands in place of a potency, no number is given. Calls of active or inactive are those of the source. Unless noted, the call rests on the fitted dose curve; in most records, active means well fitted curve in the direction sought with a large enough effect; inconclusive means small, poorly fitted or top-dose-only effect, or another doubt; inactive means no such curve, though single readings can be large; an effect the other way counts as inactive or inconclusive.

Columns and labels:
[1] = biological target: Glutaminase kidney isoform, mitochondrial (Homo sapiens) (UniProt O94925); experiment: qHTS for Inhibitors of Glutaminase (GLS): LOPAC Validation (AID 624146); further: nearly all actives have a fitted effect of over 60% in size; further: potency means the concentration at half of the fitted maximal effect
Procedure, shortened: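 Glutamate formation by hKGA was monitored fluorometrically using coupled glutamate oxidase, HRP and Amplex Red. Substrate was added as 1 mM L-glutamine solution; incubation was 30 min at RT after an initial read.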

[2] = qHTS of Nrf2 Activators: LOPAC Validation (AID 624149)
Procedure, shortened: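 AREc32_Fluc cells, 1000/well in OPTI-MEM with 5% FBS, grown overnight, then exposed to compounds for 24 hr at 37 deg C, 5% CO2. ARE-driven firefly luciferase read by Steady-Glo luminescence after 30 min at RT.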

[3] = qHTS of Trypanosoma Brucei Inhibitors: LOPAC Validation (AID 624147)
Procedure, shortened: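 Screened from lowest to highest concentration, compounds were pinned into TbPYK/substrate mixtures, and ADP (130 uM final) was added. Plates sat at room temperature for 45 min prior to Kinase-Glo Plus detection by luminescence.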

[4] = HTS Assay for Allosteric Antagonists of the Human D2 Dopamine Receptor: Hit Validation in HTRF (AID 624455);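 further: stable D1 dopamine receptor cell line scored for blocking the D1 response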
Procedure, shortened: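 Hit validation in cells stably expressing the D1 dopamine receptor, run in HTRF format. Compounds were tested for their ability to inhibit the D1-mediated response.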

[5] = biological target: Glucagon-like peptide 1 receptor (Homo sapiens) (UniProt P43220); experiment: qHTS of GLP-1 Receptor Agonists: LOPAC Validation (AID 624148);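 further: higher luminescence signal means agonism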
Procedure, shortened: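 HEK293 cells stably co-expressing GLP-1R and a cAMP-responsive luciferase reporter, plated 12 hours before compound, then incubated 4-6 hr at 37 deg C. Luminescence read 12 min after detection reagent.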

[6] = Cytotoxicity counterscreen for NFkB agonists and antagonists (AID 624476)
[7] = qHTS Assay for Identification of Small Molecule Agonists for NFkB Signaling Pathway. (AID 624478)
Procedure, shortened: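 NFkB-bla ME-180 cells carry a beta-lactamase reporter. They received compound plus TNF alpha at 10 pM final (its EC50) for 5 h at 37 C. Reporter activity was read as 460/530 nm emission ratio after 2 h LiveBLAzer substrate loading.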

[8] = qHTS Assay for Identification of Small Molecule Antagonists for NFkB Signaling Pathway. (AID 624479; calls by dose curve;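 further: pathway stimulated with TNF alpha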)
[9] = Cell Proliferation Assay against the TMD8 Cell Line (AID 651645); conditions: TMD8 DLBCL cell line proliferation/viability; at 46.1 µM (top of the series);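 further: cells exposed to compound for 48 h before reading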
Procedure, shortened: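 Cell viability of the ABC DLBCL line TMD8 is measured by CellTiter-Glo luminescence following a 48-hour incubation with compound. Percent activity uses DMSO as 100% and 9.2 uM bortezomib (final) as 0%.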

[10] = Cell Proliferation Assay against the HBL1 Cell Line (AID 651646); conditions: HBL1 DLBCL cells; at 46.1 µM (top of the series);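 further: cells exposed to compound for 48 h before reading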
Procedure, shortened: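 HBL1 ABC DLBCL cells, 500/well in RPMI with 5% FBS, treated for 48 h at 37C. Viability read by CellTiter-Glo luminescence, normalized to DMSO as 100% and 9.2 uM bortezomib as 0%.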

[11] = Cell Proliferation Assay against the TMD8 Cell Line (Caspase readout at 16 hrs) (AID 651712)
Procedure, shortened: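 TMD8 cells in RPMI with 5% FBS were treated with compound for 16 h at 37 C, then caspase 3/7 activation was read by Caspase-Glo luminescence. Percent activity was scaled to DMSO (0%) and 9.2 uM bortezomib final (100%).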

[12] = qHTS assay for small molecule agonists of the antioxidant response element (ARE) signaling pathway (AID 651741; active means well fitted activation curve with a large enough effect in the signal ratio; the % refers to the signal ratio)
Procedure, shortened: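 CellSensor ARE-bla HepG2 cells (2,000/well) carrying ARE-driven beta-lactamase, exposed 16 h at 37 C. LiveBLAzer B/G FRET substrate added for 2 h at room temperature; fluorescence intensity read.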

[13] = qHTS assay for small molecule activators of the p53 signaling pathway (AID 651743; active means well fitted activation curve with a large enough effect in the signal ratio, not every such curve was filed as active; the % refers to the signal ratio); conditions: HCT-116 p53RE-bla, beta-lactamase FRET ratio, 16 h; activation: stronger effect = higher value
Procedure, shortened: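 p53RE-bla HCT-116 cells carrying a beta-lactamase reporter under p53 response elements were exposed to compounds for 16 hours at 37 C. Reporter activity read as fluorescence after 2 hours at room temperature with LiveBLAzer B/G FRET substrate.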

[14] = qHTS assay for small molecule activators of the nuclear factor-kappa B (NF-kB) signaling pathway (AID 651749; active means well fitted activation curve with a large enough effect in the signal ratio; the % refers to the signal ratio); conditions: NF-kB-bla ME-180 cells, beta-lactamase FRET ratio, 16 h; stronger effect = higher value
Procedure, shortened: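 NF-kB-bla ME-180 cells carrying a beta-lactamase reporter under an NF-kB response element, 2,000 cells/well, exposed to compound for 16 hr at 37C; FRET-based beta-lactamase fluorescence read-out of pathway activation.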

[15] = qHTS assay for small molecule disruptors of the mitochondrial membrane potential - 1 hr assay (AID 651754; calls by dose curve; further: nearly all actives have a fitted effect of over 35% in size)
Procedure, shortened: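 HepG2 cells, attached overnight, were exposed to compound for 1 hr at 37C, then stained 30 min with a potentiometric dye. Ratio of red aggregate (590nm) to green monomer (535nm) fluorescence reports membrane potential; collapse shifts signal toward green.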

[16] = qHTS assay for small molecule disruptors of the mitochondrial membrane potential - 5 hr assay (AID 651755; calls by dose curve; further: nearly all actives have a fitted effect of over 40% in size)
Procedure, shortened: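 HepG2 cells (2,000/well), attached overnight, exposed to compound 5 hr at 37C, then Mito-MPS dye 30 min. Fluorescence read for monomers (490/535 nm) and aggregates (540/590 nm).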

Chain of Glucagon-like peptide 1 receptor (Homo sapiens) (P43220 whole entry, looked up): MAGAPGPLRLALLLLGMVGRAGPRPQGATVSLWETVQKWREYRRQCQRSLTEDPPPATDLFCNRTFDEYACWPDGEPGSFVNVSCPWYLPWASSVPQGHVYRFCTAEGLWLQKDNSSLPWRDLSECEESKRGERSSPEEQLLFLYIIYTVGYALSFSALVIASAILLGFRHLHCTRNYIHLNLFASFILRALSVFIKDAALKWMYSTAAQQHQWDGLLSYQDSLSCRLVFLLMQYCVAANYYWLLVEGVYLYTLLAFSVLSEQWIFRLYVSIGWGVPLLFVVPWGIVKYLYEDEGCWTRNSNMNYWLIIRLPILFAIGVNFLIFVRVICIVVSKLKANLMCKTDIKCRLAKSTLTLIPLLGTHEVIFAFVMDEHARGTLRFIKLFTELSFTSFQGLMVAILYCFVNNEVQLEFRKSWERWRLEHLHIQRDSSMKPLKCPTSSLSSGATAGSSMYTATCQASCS
Chain of Glutaminase kidney isoform, mitochondrial (Homo sapiens) (O94925 whole entry, looked up, canonical isoform): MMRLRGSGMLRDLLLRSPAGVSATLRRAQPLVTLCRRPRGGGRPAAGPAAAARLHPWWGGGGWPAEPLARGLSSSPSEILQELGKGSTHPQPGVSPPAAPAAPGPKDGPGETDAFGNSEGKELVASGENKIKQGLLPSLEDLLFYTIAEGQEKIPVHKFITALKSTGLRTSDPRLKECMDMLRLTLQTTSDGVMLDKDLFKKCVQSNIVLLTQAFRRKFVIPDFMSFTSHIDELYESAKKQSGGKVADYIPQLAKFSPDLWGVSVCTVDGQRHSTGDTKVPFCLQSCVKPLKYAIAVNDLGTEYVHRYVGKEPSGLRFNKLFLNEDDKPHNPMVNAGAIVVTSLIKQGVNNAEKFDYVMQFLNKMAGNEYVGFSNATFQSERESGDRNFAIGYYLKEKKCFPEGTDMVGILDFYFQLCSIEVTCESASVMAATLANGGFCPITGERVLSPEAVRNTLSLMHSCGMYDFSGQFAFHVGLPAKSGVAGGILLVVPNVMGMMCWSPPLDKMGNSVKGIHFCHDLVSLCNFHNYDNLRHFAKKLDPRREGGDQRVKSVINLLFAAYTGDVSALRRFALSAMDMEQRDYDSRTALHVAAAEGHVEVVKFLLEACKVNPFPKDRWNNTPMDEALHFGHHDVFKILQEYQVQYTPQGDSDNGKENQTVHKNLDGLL

For Nc1ncnc2c1ncn2[C@@H]1O[C@H](COP(=O)(O)OP(=O)(O)OP(=O)(O)OP(=O)(O)OC[C@@H]2O[C@H](n3cnc4c(N)ncnc43)[C@@H](O)[C@H]2O)[C@@H](O)[C@H]1O, the Potency [1] was “inactive” and the outcome [2] was “inactive”.
For C[N+]1(C)C2CC(OC(=O)[C@H](CO)c3ccccc3)CC1C1OC12 (some centres not stated), the Potency [1] was “inactive”, the Potency [3] was “inactive” and the Potency [4] was “inactive”.
In the case of C#C[C@]1(O)CC[C@H]2[C@@H]3CCC4=Cc5oncc5CC4(C)[C@H]3CCC21C (some centres not stated), the Potency [1] is reported as “inactive” and the outcome [5] is reported as “inactive”.
In the case of NCCSSCCN, the Potency [1] is reported as “inactive”, the outcome [2] is reported as “inactive” and the Potency [4] is reported as “inactive”.
With O=C(O)c1cc([N+](=O)[O-])ccc1NCCCc1ccccc1 the Potency [1] was “inactive”, the Potency [3] was “inactive” and the Potency [4] was “inactive”.
For Ic1ccc(N2CCN(Cc3c[nH]c4ncccc34)CC2)cc1, the Potency [1] was “inactive”, the outcome [2] was “inactive” and the Potency [4] was “inactive”.
For COc1ccc(NC(=O)/C=C/c2ccc(Cl)cc2)cc1, the Potency [1] was “inactive”, the outcome [2] was “inactive” and the Potency [4] was “inactive”.
In the case of CNCC[C@H](Oc1ccc(C(F)(F)F)cc1)c1ccccc1, the Potency [1] is reported as “inactive”, the Potency [3] is reported as “inactive” and the Potency [4] is reported as “inactive”.
In the case of CC(C)(C=O)Cc1cc(C(C)(C)C)c(O)c(C(C)(C)C)c1, the Potency [1] is reported as 2.51 µM (active), the outcome [5] is reported as “inactive” and the outcome [2] is reported as “inactive”. For the same molecule, the Potency [4] was “inactive”.
With NCCCCCCCCCCN the Potency [1] was “inactive”, the outcome [5] was “inactive” and the Potency [4] was “inactive”.
With CCN(CC)c1ncnc2c1ncn2[C@@H]1O[C@H](COP(=O)(O)OP(=O)(O)C(Br)(Br)P(=O)(O)O)[C@@H](O)[C@H]1O the Potency [1] was “inactive”, the outcome [5] was “inactive” and the outcome [2] was “inactive”. The Potency [4] was “inactive”.
For CN1CC(=O)N/C1=N/C(=O)Nc1cccc(Cl)c1, the Potency [1] was “inactive”, the outcome [5] was “inactive” and the outcome [2] was “inactive”. For the same molecule, the Potency [4] was “inactive”, the Potency [6] was “inactive” and the outcome [7] was “inactive”. For the same molecule, the outcome [8] was “inactive”, the viability (% of control) [9] was 105% and the viability, percent of control [10] was 111%. The outcome [11] was “inactive”.
With O=C(O)[C@@H]1C[C@@H](C(=O)O)N1 the Potency [1] was “inactive” and the Potency [4] was “inactive”.
In the case of NC(CCCP(=O)(O)O)C(=O)O (configuration not stated), the Potency [1] is reported as “inactive”, the outcome [5] is reported as “inactive” and the outcome [2] is reported as “inactive”. The Potency [4] was “inactive”.
With C=CC(=O)c1ccc(CCCCCC)cc1 the Potency [1] was “inactive” and the outcome [5] was “inactive”.
For Oc1cc(O)cc(/C=C/c2ccc(O)c(O)c2)c1, the Potency [1] was 2 µM (active), the outcome [5] was “inactive” and the Potency [4] was “inactive”.
With NC[C@H]1O[C@@H](n2cnc3c(N)ncnc32)[C@H](O)[C@@H]1O the Potency [1] was “inactive”, the outcome [5] was “inactive” and the outcome [2] was “inactive”. For the same molecule, the Potency [4] was “inactive”.
With CCN1/C(=C/C(C)=O)Sc2ccc(OC)cc21 the Potency [1] was “inactive”, the outcome [5] was “inactive” and the outcome [2] was “inactive”. For the same molecule, the Potency [4] was “inactive”.
In the case of COc1cc(C(O)CO)ccc1OS(=O)(=O)O (configuration not stated), the Potency [1] is reported as “inactive”, the outcome [5] is reported as “inactive” and the outcome [2] is reported as “inactive”. The Potency [4] was “inactive”.
In the case of Nc1nc(Cl)nc2c1ncn2[C@@H]1O[C@H](CO)[C@@H](O)[C@H]1O, the Potency [1] is reported as “inactive” and the Potency [4] is reported as “inactive”.
In the case of O=c1[nH]c2cc(C(F)(F)F)ccc2n1-c1cc(C(F)(F)F)ccc1O, the Potency [1] is reported as “inactive”, the outcome [5] is reported as “inactive” and the Potency [4] is reported as “inactive”.
With O=C1C(SCCO)=C(SCCO)C(=O)c2ccccc21 the Potency [1] was 10 µM (active) and the Potency [4] was “inactive”.
In the case of CN1CCc2cccc3c2C1Cc1ccc(O)c(O)c1-3 (configuration not stated), the Potency [1] is reported as 4.47 µM (active) and the outcome [5] is reported as “inactive”.
In the case of CSc1nc(N)c2ncn([C@@H]3O[C@H](COP(=O)(O)OP(=O)(O)OP(=O)(O)O)[C@@H](O)[C@H]3O)c2n1, the Potency [1] is reported as “inactive”, the outcome [5] is reported as “inactive” and the outcome [2] is reported as “inactive”. For the same molecule, the Potency [4] was “inactive”.
For Nc1nc(Nc2ccccc2)nc2c1ncn2[C@@H]1O[C@H](CO)[C@@H](O)[C@H]1O, the Potency [1] was “inactive”, the outcome [2] was “inactive” and the Potency [4] was “inactive”.
In the case of Clc1ccc(N2CCN(Cc3cc4ccccn4n3)CC2)cc1, the Potency [1] is reported as “inactive”, the outcome [5] is reported as “inactive” and the outcome [2] is reported as “inactive”. For the same molecule, the Potency [4] was “inactive”.
For Oc1cc2c(cc1O)CN(C(=S)NCCc1ccc(Cl)cc1)CCC2, the Potency [1] was 2.24 µM (active), the outcome [2] was “inactive” and the Potency [4] was “inactive”.
In the case of CC(C)NCC(O)COc1cccc2ccccc12 (configuration not stated), the Potency [1] is reported as “inactive”, the outcome [5] is reported as “inactive” and the outcome [2] is reported as “inactive”. The Potency [4] was “inactive”, the Potency [12] was “inactive” and the activation [13] was -4.3% (inactive) and -0.33% (inactive). For the same molecule, the activation [14] was -0.327% (inactive) and 0.291% (inactive), the Potency [15] was “inactive” and the Potency [16] was “inactive”.
For NCCNC(=O)c1ncsc1-c1cccc(F)c1, the Potency [1] was “inactive”, the Potency [3] was “inactive” and the Potency [4] was “inactive”.
With NC(=O)C(=O)O the Potency [1] was “inactive”, the outcome [5] was “inactive” and the outcome [2] was “inactive”. The Potency [4] was “inactive”.
In the case of O=c1[nH]c2cc([N+](=O)[O-])c([N+](=O)[O-])cc2[nH]c1=O, the Potency [1] is reported as “inactive”, the Potency [3] is reported as “inactive” and the Potency [4] is reported as “inactive”.
In the case of NC(N)=NC(=O)c1nc(Cl)c(N2CCCCCC2)nc1N, the Potency [1] is reported as “inactive”, the outcome [5] is reported as “inactive” and the outcome [2] is reported as “inactive”. For the same molecule, the Potency [4] was “inactive”.
With CNC(=O)[C@H]1O[C@@H](n2cnc3c(NCc4cccc(I)c4)ncnc32)[C@H](O)[C@@H]1O the Potency [1] was “inactive”, the Potency [3] was “inactive” and the Potency [4] was “inactive”.
For CCOC(=O)C1=C(C)NC(C)=C(C(=O)OCC)C1c1c(F)c(F)c(F)c(F)c1F, the Potency [1] was “inactive”, the outcome [5] was “inactive” and the outcome [2] was “inactive”. For the same molecule, the Potency [4] was “inactive”.
For CCCCC/C=C\CC(O)/C=C/c1cccc(CC(O)CCCCO)n1 (configuration not stated), the Potency [1] was “inactive”, the Potency [3] was “inactive” and the Potency [4] was “inactive”.
